# The whole screen tested about 5,500 compounds, of which about 2,000 (36%) were called active. Roughly 18% stayed inconclusive and do not appear here. This is one part of the list. A number with no mark means an inactive call. Cut-off read from the data, not from the text of the source: active = normalized growth mostly below about 0.91 (no sharp cut-off); inconclusive = no clear call, values can overlap the other calls; inactive = mostly above about 0.92.
# Assay: chemical genetic growth profiling, strain panel (AID 1159580);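 note: tested at 20 µM; growth read once vehicle control cultures reached saturation at 30 °C; 1 = growth at the plate median or of vehicle wells; lower values mean less growth of the strain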
# Settings: growth OD
compound,measurement,setting,value
COc1ccc2c(c1C(C)C)CCC1C(C)(C)C(=O)CCC21C (stereo unspecified),normalized growth,"S. cerevisiae deletion strains, locus YAL013W, strain DEP1, active compounds read low",1
same,normalized growth,"S. cerevisiae deletion strains, locus YBR021W, strain FUR4, active compounds read low",1
same,normalized growth,"S. cerevisiae deletion strains, locus YBR229C, strain ROT2, active compounds read low",0.988
same,normalized growth,"S. cerevisiae deletion strains, locus YCL029C, strain bik1, active compounds read low",0.955
same,normalized growth,"S. cerevisiae deletion strains, locus YDL035C, strain GPR1, active compounds read low",0.972
same,normalized growth,"S. cerevisiae deletion strains, locus YDL074C, strain BRE1, active compounds read low",0.969
same,normalized growth,"S. cerevisiae deletion strains, locus YDL101C, strain DUN1, active compounds read low",0.996
same,normalized growth,"S. cerevisiae deletion strains, locus YDL134C, strain PPH21, active compounds read low",0.976
same,normalized growth,"S. cerevisiae deletion strains, locus YDL185W, strain tfp1, active compounds read low",0.982
same,normalized growth,"S. cerevisiae deletion strains, locus YDL192W, strain arf1, active compounds read low",0.974
same,normalized growth,"S. cerevisiae deletion strains, locus YDR101C, strain arx1, active compounds read low",0.981
same,normalized growth,"S. cerevisiae deletion strains, locus YDR150W, strain NUM1, active compounds read low",0.96
same,normalized growth,"S. cerevisiae deletion strains, locus YDR162C, strain NBP2, active compounds read low",0.983
same,normalized growth,"S. cerevisiae deletion strains, locus YDR318W, strain mcm21, active compounds read low",0.968
same,normalized growth,"S. cerevisiae deletion strains, locus YDR388W, active compounds read low",0.977
same,normalized growth,"S. cerevisiae deletion strains, locus YDR502C, strain sam2, active compounds read low",0.982
same,normalized growth,"S. cerevisiae deletion strains, locus YEL061C, strain CIN8, active compounds read low",0.988
same,normalized growth,"S. cerevisiae deletion strains, locus YER110C, active compounds read low",0.982
same,normalized growth,"S. cerevisiae deletion strains, locus YER155C, strain BEM2, active compounds read low",0.991
same,normalized growth,"S. cerevisiae deletion strains, locus YER167W, strain BCK2, active compounds read low",0.95
same,normalized growth,"S. cerevisiae deletion strains, locus YGL078C, strain dbp3, active compounds read low",0.977
same,normalized growth,"S. cerevisiae deletion strains, locus YGL086W, strain mad1, active compounds read low",0.961
same,normalized growth,"S. cerevisiae deletion strains, locus YGL248W, strain PDE1, active compounds read low",0.976
same,normalized growth,"S. cerevisiae deletion strains, locus YGR078C, strain PAC10, active compounds read low",1
same,normalized growth,"S. cerevisiae deletion strains, locus YGR135W, strain pre9, active compounds read low",0.984
same,normalized growth,"S. cerevisiae deletion strains, locus YGR229C, strain SMI1, active compounds read low",0.974
same,normalized growth,"S. cerevisiae deletion strains, locus YGR252W, strain gcn5, active compounds read low",0.98
same,normalized growth,"S. cerevisiae deletion strains, locus YHR030C, strain SLT2, active compounds read low",0.979
same,normalized growth,"S. cerevisiae deletion strains, locus YHR079C, strain IRE1 (second series), active compounds read low",0.96
same,normalized growth,"S. cerevisiae deletion strains, locus YHR094C, strain hxt1, active compounds read low",0.974
same,normalized growth,"S. cerevisiae deletion strains, locus YHR129C, strain ARP1, active compounds read low",0.983
same,normalized growth,"S. cerevisiae deletion strains, locus YHR200W, strain rpn10, active compounds read low",0.955
same,normalized growth,"S. cerevisiae deletion strains, locus YIL066C, strain RNR3, active compounds read low",0.979
same,normalized growth,"S. cerevisiae deletion strains, locus YIL073C, strain SPO22, active compounds read low",0.921
same,normalized growth,"S. cerevisiae deletion strains, locus YIL125W, strain kgd1, active compounds read low",0.971
same,normalized growth,"S. cerevisiae deletion strains, locus YIR030C, strain dcg1, active compounds read low",0.97
same,normalized growth,"S. cerevisiae deletion strains, locus YJL095W, strain BCK1, active compounds read low",0.954
same,normalized growth,"S. cerevisiae deletion strains, locus YJL134W, strain LCB3, active compounds read low",0.983
same,normalized growth,"S. cerevisiae deletion strains, locus YJL168C, strain set2, active compounds read low",0.984
same,normalized growth,"S. cerevisiae deletion strains, locus YJL187C, strain SWE1 (second series), active compounds read low",0.986
same,normalized growth,"S. cerevisiae deletion strains, locus YJR043C, strain POL32, active compounds read low",0.962
same,normalized growth,"S. cerevisiae deletion strains, locus YJR075W, strain HOC1, active compounds read low",1
same,normalized growth,"S. cerevisiae deletion strains, locus YKL009W, strain mrt4, active compounds read low",0.966
same,normalized growth,"S. cerevisiae deletion strains, locus YKL068W, active compounds read low",0.976
same,normalized growth,"S. cerevisiae deletion strains, locus YKL085W, strain MDH1 (second series), active compounds read low",0.967
same,normalized growth,"S. cerevisiae deletion strains, locus YKL085W, strain MDH1, active compounds read low",0.967
same,normalized growth,"S. cerevisiae deletion strains, locus YKL190W, strain CNB1, active compounds read low",0.988
same,normalized growth,"S. cerevisiae deletion strains, locus YKR001C, strain vps1, active compounds read low",0.979
same,normalized growth,"S. cerevisiae deletion strains, locus YLR039C, strain RIC1, active compounds read low",0.995
same,normalized growth,"S. cerevisiae deletion strains, locus YLR058C, strain SHM2, active compounds read low",0.981
same,normalized growth,"S. cerevisiae deletion strains, locus YLR102C, strain apc9, active compounds read low",0.978
same,normalized growth,"S. cerevisiae deletion strains, locus YLR262C, strain YPT6, active compounds read low",0.994
same,normalized growth,"S. cerevisiae deletion strains, locus YLR268W, strain sec22, active compounds read low",0.995
same,normalized growth,"S. cerevisiae deletion strains, locus YLR330W, strain CHS5, active compounds read low",0.985
same,normalized growth,"S. cerevisiae deletion strains, locus YLR342W, strain FKS1 (second series), active compounds read low",0.973
same,normalized growth,"S. cerevisiae deletion strains, locus YLR371W, strain rom2, active compounds read low",0.979
same,normalized growth,"S. cerevisiae deletion strains, locus YLR418C, strain cdc73, active compounds read low",0.946
same,normalized growth,"S. cerevisiae deletion strains, locus YML016C, strain PPZ1, active compounds read low",0.978
same,normalized growth,"S. cerevisiae deletion strains, locus YML032C, strain rad52, active compounds read low",0.964
same,normalized growth,"S. cerevisiae deletion strains, locus YML124C, strain tub3, active compounds read low",0.961
same,normalized growth,"S. cerevisiae deletion strains, locus YMR078C, strain ctf18, active compounds read low",0.96
same,normalized growth,"S. cerevisiae deletion strains, locus YMR223W, strain ubp8, active compounds read low",0.959
same,normalized growth,"S. cerevisiae deletion strains, locus YMR263W, strain SAP30, active compounds read low",1.01
same,normalized growth,"S. cerevisiae deletion strains, locus YMR307W, strain GAS1, active compounds read low",0.84
same,normalized growth,"S. cerevisiae deletion strains, locus YNL067W, strain RPL9B, active compounds read low",1.01
same,normalized growth,"S. cerevisiae deletion strains, locus YNL128W, strain TEP1, active compounds read low",1.01
same,normalized growth,"S. cerevisiae deletion strains, locus YNL153C, strain GIM3, active compounds read low",1
same,normalized growth,"S. cerevisiae deletion strains, locus YNL233W, strain BNI4, active compounds read low",0.98
same,normalized growth,"S. cerevisiae deletion strains, locus YNL250W, strain rad50, active compounds read low",0.972
same,normalized growth,"S. cerevisiae deletion strains, locus YNL271C, strain bni1, active compounds read low",0.977
same,normalized growth,"S. cerevisiae deletion strains, locus YNL298W, strain CLA4, active compounds read low",0.982
same,normalized growth,"S. cerevisiae deletion strains, locus YNL307C, strain MCK1, active compounds read low",0.854 (active)
same,normalized growth,"S. cerevisiae deletion strains, locus YNL322C, strain KRE1, active compounds read low",0.992
same,normalized growth,"S. cerevisiae deletion strains, locus YNR052C, strain pop2, active compounds read low",0.991
same,normalized growth,"S. cerevisiae deletion strains, locus YOL006C, strain TOP1, active compounds read low",0.896
same,normalized growth,"S. cerevisiae deletion strains, locus YOL012C, strain htz1",1.19
same,normalized growth,"S. cerevisiae deletion strains, locus YOL147C, strain pex11, active compounds read low",0.975
same,normalized growth,"S. cerevisiae deletion strains, locus YOR061W, strain CKA2, active compounds read low",0.977
same,normalized growth,"S. cerevisiae deletion strains, locus YOR069W, strain VPS5, active compounds read low",0.983
same,normalized growth,"S. cerevisiae deletion strains, locus YOR136W, strain idh2, active compounds read low",0.981
same,normalized growth,"S. cerevisiae deletion strains, locus YOR144C, strain elg1, active compounds read low",0.978
same,normalized growth,"S. cerevisiae deletion strains, locus YOR184W, strain ser1, active compounds read low",0.899
same,normalized growth,"S. cerevisiae deletion strains, locus YOR316C, strain cot1, active compounds read low",0.967
same,normalized growth,"S. cerevisiae deletion strains, locus YPL055C, strain LGE1, active compounds read low",1.01
same,normalized growth,"S. cerevisiae deletion strains, locus YPL241C, strain CIN2, active compounds read low",0.984
same,normalized growth,"S. cerevisiae deletion strains, locus YPR119W, strain clb2, active compounds read low",0.971
same,normalized growth,"S. cerevisiae deletion strains, locus YPR141C, strain kar3, active compounds read low",0.97
same,normalized growth,"S. cerevisiae deletion strains, locus YPR163C, strain tif3, active compounds read low",0.984
same,normalized growth,"S. cerevisiae deletion strains, locus YPR167C, strain met16, active compounds read low",0.97
same,normalized growth,"S. cerevisiae deletion strains, strain wtn01, active compounds read low",0.975
same,normalized growth,"S. cerevisiae strains, strain wild type, active compounds read low",0.998
